# In the library only some 4.3% were active in any assay of this set; here they are far more common.
# MazEF act: MazEF (E. coli) toxin RNase activation; FAM/BHQ RNA-DNA oligo cleavage fluorescence, 5 h; activation, % at 20 µM; 350,000 tested, 0.32% active; in the data active means activation above about 50%
# PfHsp40 rescue: compounds rescuing yeast from Plasmodium falciparum HSP40 toxicity; S. cerevisiae expressing PfHsp40, growth rescue, ATP luminescence; growth rescue, % at 12.5 µM; 340,000 tested, 0.68% active; AID 504582; in the data active means growth rescue above about 28%, passing the limit was not always enough; inconclusive means no clear call, values can overlap the other calls;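 further: yeast W303a lacking pdr1 and pdr3 grown in galactose medium; growth measured after three days at 30 °C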
# BoNT A protease: BoNT A light chain protease inhibition. multiplex microsphere protease substrate cleavage, flow cytometry. inhibition, % at 10 µM. AID 588499. 360,000 tested, 0.17% active
# Bead autofluor: compound fluorescence in toxin protease inhibitor counterscreen. compound autofluorescence counterscreen, microsphere flow cytometry; stronger effect = higher value. fluorescence intensity (test concentration not listed). 360,000 tested, 3.1% active; in the data active means fluorescence intensity above about 16000; inconclusive means no clear call, values can overlap the other calls
# Anthrax LF inh2: inhibitors of Bacillus anthracis lethal factor protease. inhibition, % at 10 µM. 360,000 tested, 0.12% active. multiplex microsphere protease cleavage assay, LF. AID 588501. P15917
# Target sequence (P15917 whole entry, looked up): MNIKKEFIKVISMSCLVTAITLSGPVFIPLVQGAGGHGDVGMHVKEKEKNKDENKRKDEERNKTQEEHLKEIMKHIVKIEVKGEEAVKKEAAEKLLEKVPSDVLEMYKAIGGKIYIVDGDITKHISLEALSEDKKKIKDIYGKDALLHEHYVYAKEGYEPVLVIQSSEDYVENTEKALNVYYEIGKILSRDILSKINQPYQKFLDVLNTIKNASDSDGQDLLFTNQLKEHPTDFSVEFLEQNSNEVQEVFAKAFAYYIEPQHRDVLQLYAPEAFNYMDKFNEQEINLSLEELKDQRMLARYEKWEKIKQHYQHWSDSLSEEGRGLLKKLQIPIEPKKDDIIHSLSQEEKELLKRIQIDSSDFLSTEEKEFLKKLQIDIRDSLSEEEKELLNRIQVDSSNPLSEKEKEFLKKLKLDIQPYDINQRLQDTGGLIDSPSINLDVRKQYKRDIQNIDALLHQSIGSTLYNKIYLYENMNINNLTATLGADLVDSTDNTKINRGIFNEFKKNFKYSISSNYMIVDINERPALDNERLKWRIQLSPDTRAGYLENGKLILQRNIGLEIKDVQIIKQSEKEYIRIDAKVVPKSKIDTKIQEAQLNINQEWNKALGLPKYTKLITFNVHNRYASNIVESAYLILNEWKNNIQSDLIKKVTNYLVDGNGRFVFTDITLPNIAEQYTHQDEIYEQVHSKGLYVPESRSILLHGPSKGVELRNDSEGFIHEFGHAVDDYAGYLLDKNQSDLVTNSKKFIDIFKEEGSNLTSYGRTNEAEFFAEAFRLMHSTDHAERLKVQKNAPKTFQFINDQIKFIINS
# BoNT F protease: inhibitors of Botulinum neurotoxin F light chain protease; inhibition, % at 10 µM; Multiplex microsphere protease cleavage assay, flow cytometry; 360,000 tested, 0.22% active; in the data active means inhibition above about 35%, passing the limit was not always enough; inconclusive means no clear call, values can overlap the other calls
# A number is an active result; i = inactive; ? = inconclusive; nt = no result given. Unless noted, no stated cut-off is given here; in the data, active means inhibition above about 30%; inconclusive means no clear call, values can overlap the other calls; inactive means below that.
SMILES,MazEF act,PfHsp40 rescue,BoNT A protease,Bead autofluor,Anthrax LF inh2,BoNT F protease
COc1ccccc1-c1c(C)oc2cc(OC(=O)c3ccco3)ccc2c1=O,i,i,?,20703,i,i
Nc1c(C(O)(C(F)(F)F)C(F)(F)F)ccc2ccccc12,i,i,i,17206,i,i
CCN1CCN(Cc2ccc(OCc3ccccc3)cc2)CC1,i,i,i,20089,i,i
Cc1cc(C)c2nc(NNC(=O)c3ccc(S(=O)(=O)N4CCCC(C)C4)cc3)sc2c1 (stereo unspecified),i,97,i,i,i,i
CC(C)(C)OC(=O)C[C@H]1C/C=C\C[C@H](CC(=O)NCCO)C(=O)N2CCC[C@@H]2COC1=O,i,40.8,i,i,i,i
COC(=O)CSc1nc2cc(C)ccc2cc1C#N,260,i,i,i,i,i
c1ccc2c(c1)ccc1ccccc12,i,i,i,i,i,i
Cc1ccc(C(=O)/C=C\C(=O)c2ccc(C)cc2)cc1,i,i,i,i,i,i
Cc1cc(NC(=O)CSc2nnc(CNc3ccc(F)cc3)n2C2CCCCC2)no1,i,i,i,23158,i,i
Cc1onc(-c2ccccc2)c1C(=O)NC(=S)NNC(=O)c1ccco1,i,50,i,i,i,i
COc1ccccc1NS(=O)(=O)c1cccc(C(=O)NCC(c2ccco2)N2CCCC2)c1 (stereo unspecified),i,i,i,i,i,i
CCC(=O)O/N=C(\N)c1ccc(Oc2cc(C)c(Cl)c(C)c2)c([N+](=O)[O-])c1,i,i,?,i,i,?
CCN1C(=O)CC(c2ccco2)Sc2ccccc21 (stereo unspecified),i,i,i,17133,i,i
CC1=CC2=C(OC1N(C)C)c1cccc3cccc(c13)C2=O (stereo unspecified),i,i,i,21836,i,i
Cc1ccc(O)c(-c2cc3ccccc3[nH]2)c1,i,i,i,23551,i,i
CCN(CC)S(=O)(=O)c1ccc(S(=O)(=O)N(CC(=O)Nc2ccccc2)Cc2ccco2)cc1,i,i,i,22492,i,i
COC(=O)[C@]1(C)N[C@H](CN(C)S(=O)(=O)c2ccc(-c3ccccc3)cc2)[C@@H]2C(=O)N(C)C(=O)[C@@H]21,i,i,i,i,i,i
CC(C)C(=O)Nc1nnc(Cc2c[nH]c3ccccc23)s1,i,i,i,i,i,?
CCc1ccc(S(=O)(=O)/N=C2\C=C(Nc3ccc(O)cc3)C(=O)c3ccccc32)cc1,i,i,i,i,i,i
Cc1ccc(-n2nnnc2SCC(=O)N2CCc3ccccc3C2)cc1,i,i,i,i,i,i
COc1cccc(Oc2ccc(S(=O)(=O)N3CCCC3)cc2[N+](=O)[O-])c1,i,i,i,i,i,i
COc1ccc(N2C(=O)CC(N3CCN(c4ccc(S(C)(=O)=O)cc4)CC3)C2=O)cc1 (stereo unspecified),i,i,i,18815,i,i
CC(C)OCCCNC(=O)c1cccs1,i,i,i,22575,i,i
CCOc1ccc(OCc2cccc(C(=O)O)c2)cc1,i,i,i,22901,i,i
COc1ccc(CCN(C)C(=S)Nc2cccc(C)c2)cc1OC,i,i,i,i,i,i
SMILES,MazEF act,PfHsp40 rescue,BoNT A protease,Bead autofluor,Anthrax LF inh2,BoNT F protease
C#CCOCCOCCOCCNc1nc(N2CCN(C(=O)CCCCCCCCCCNC(=O)[C@H](CCCCN)n3cc(C[C@@H](C)CC)nn3)CC2)nc(N2CCN(C(=O)CCCCCCCCCCNC(=O)[C@H](CCCN=C(N)N)n3cc(C[C@@H](C)CC)nn3)CC2)n1,i,26,i,i,i,i
CC(=O)NCCC(=O)N(Cc1ccccc1)c1nc2c(C)cccc2s1,i,i,i,i,i,i
C=CCN1C(=O)CSc2ccc(C(=O)N3CCC4(CC3)OCCO4)cc21,i,i,i,17917,i,i
COc1cccc(-n2nc(C(=O)N3CC(C)CC(C)C3)c3ccccc3c2=O)c1 (stereo unspecified),i,i,i,20358,i,i
CCN(CC)C(=O)C1=C(C)NC(=O)NC1c1c(F)cccc1Cl (stereo unspecified),i,i,i,16958,i,i
Cc1onc(-c2ccccc2Cl)c1C(=O)Nc1ccc(-c2cn3cccnc3n2)cc1,i,i,?,16485,i,i
CNC(=O)C1CCC(=O)N1Cc1ccccc1Cl (stereo unspecified),i,i,i,23165,i,i
O=C(C1CCCN(Cc2cccc(F)c2)C1)N1CCCCC1 (stereo unspecified),i,i,i,16903,i,i
CC1(C)CC(NC(=S)Nc2ccc([N+](=O)[O-])cc2)CC(C)(C)N1,i,i,i,i,i,i
CC(=O)Nc1cc(C(=O)N(C)Cc2ccccc2)ccc1S(=O)(=O)c1ccc(C)cc1,i,i,i,i,i,i
O=C(CN1CCN(S(=O)(=O)N2CCCCC2)CC1)Nc1cc(Cl)ccc1Cl,i,i,i,i,i,i
COc1cc(/C=C(/C#N)C(=O)NCCc2c[nH]c3ccccc23)ccc1OCc1ccccc1F,i,i,i,23745,i,i
CC(=O)Nc1ccc(NC(=O)c2c(C)noc2C)cc1,i,i,i,i,i,i
O=C(NCC1CCCO1)C1CCN(S(=O)(=O)c2cc(Cl)ccc2Cl)CC1 (stereo unspecified),i,i,i,i,i,i
CN(C)CCCNCCCNC(=O)c1ccncc1,i,i,i,21704,i,i
Cc1ccc(N2CCN(C(=O)C3CCC(=O)N(Cc4ccc(Cl)cc4)C3)CC2)c(C)c1 (stereo unspecified),i,i,i,i,i,i
CCCCCCC1CC(C)(/C(C)=N/NC(N)=O)OC1=O (stereo unspecified),i,i,i,18949,i,i
CC(C)C12CN3CCN(CC(C3)C1O)C2 (stereo unspecified),i,i,i,16737,i,i
Oc1ccccc1Nc1nc(NCc2ccccc2)c2ccccc2n1,57,i,i,i,i,i
Cc1cccc(C(=O)Nc2cc(OCc3cccc(F)c3)c(Cl)cc2Cl)c1,i,i,?,19656,i,i
CCc1noc(C)c1C(=O)N(CC)CC(=O)NCc1ccc(F)cc1,i,nt,i,i,i,i
COC(=O)[C@H](C)NC(=O)Nc1cccc(Br)c1,i,i,i,i,i,i
Cc1cccc(NC(=O)c2nc[nH]c2C(=O)N2CCN(C(=O)OC(C)(C)C)CC2)c1,i,i,i,i,i,i
CCOc1ccccc1N1CCN(Cc2cnc(-c3ccccc3)[nH]2)CC1,i,i,?,i,i,?
O=C(Cc1cccs1)Nc1ccc(N2CCOCC2)cc1,i,35,i,i,i,i
CCOc1ccc(NC(=O)CCCN2C(=O)C(c3ccccc3)Oc3cccnc32)cc1 (stereo unspecified),i,i,i,i,i,i
CCN(CC)c1ccc(NC(=O)c2ccc(Br)o2)c(C)c1,i,i,i,20876,i,i
O=C(O)CC/C(=N/Nc1ccc([N+](=O)[O-])cc1)C(=O)O,i,135,i,i,i,i
Cc1ccccc1NC(=O)c1ccc(C)c(S(=O)(=O)NCc2cccnc2)c1,i,i,i,i,i,i
CCOc1ccc(CCNC(=O)c2c(C)noc2C)cc1OCC,i,43,i,i,i,i

# Source: PubChem BioAssay (several laboratories)
